697 NFkB inh: inhibitors of the PMA/ionomycin-induced NF-kB reporter in 697 B cells; hit rate 0.33% among 330,000; inhibition, % at 4 µM; 697 B-cell NF-kB luciferase reporter, 16 h; in the data active = inhibition above about 35%
Beta apoptosis: blocks beta cell apoptosis; AID 435005; hit rate 0.8% among 300,000; protection from apoptosis, % (test concentration not listed); INS-1E cytokine-induced death, ATP luminescence, 48 h; percent of positive-control rescue, neutral wells zero;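 active = Every replicate reaches about 75%, or at least half do and their mean reaches it too, limit read from the data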;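 also: higher means more ATP so stronger rescue from cytokine killing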
CSC inhib: blocks cancer stem cells; cancer stem cell-like cells viability, luminescence; inhibition, % at 7.5 µM; hit rate 1.1% among 300,000; in the data active = inhibition above about 75%; tested in HMLE shEcad cells
Gli-Sufu antag: Gli-Sufu pathway antagonism | Sufu-KO-LIGHT fibroblasts, Gli luciferase reporter luminescence | hit rate 0.74% among 340,000 | inhibition, % at 5 µM;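 active = inhibition above about 55%, limit read from the data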
Mdm2 MdmX PPI: human Mdm2/MdmX binding inhibition | O15151+Q00987 | inhibition, % at 8 µM | hit rate 3% among 330,000 | SaOS-2 split-luciferase Mdm2/MdmX complementation, luminescence;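 active = inhibition of at least 50% at 8 µM in the primary screen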
Target sequence (O15151 whole entry, looked up): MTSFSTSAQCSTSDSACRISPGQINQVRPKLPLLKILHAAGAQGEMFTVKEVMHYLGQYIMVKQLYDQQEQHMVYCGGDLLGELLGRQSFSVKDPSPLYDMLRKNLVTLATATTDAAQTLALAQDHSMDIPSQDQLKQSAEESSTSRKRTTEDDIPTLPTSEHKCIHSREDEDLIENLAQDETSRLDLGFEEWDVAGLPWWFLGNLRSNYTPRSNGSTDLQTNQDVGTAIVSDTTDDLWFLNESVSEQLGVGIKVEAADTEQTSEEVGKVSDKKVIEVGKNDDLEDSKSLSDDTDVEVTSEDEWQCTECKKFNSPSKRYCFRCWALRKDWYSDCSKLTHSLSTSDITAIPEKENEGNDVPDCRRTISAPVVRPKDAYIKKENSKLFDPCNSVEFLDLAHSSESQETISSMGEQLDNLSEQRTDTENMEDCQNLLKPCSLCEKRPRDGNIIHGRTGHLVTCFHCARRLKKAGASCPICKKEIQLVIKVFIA
Target sequence (Q00987 whole entry, looked up): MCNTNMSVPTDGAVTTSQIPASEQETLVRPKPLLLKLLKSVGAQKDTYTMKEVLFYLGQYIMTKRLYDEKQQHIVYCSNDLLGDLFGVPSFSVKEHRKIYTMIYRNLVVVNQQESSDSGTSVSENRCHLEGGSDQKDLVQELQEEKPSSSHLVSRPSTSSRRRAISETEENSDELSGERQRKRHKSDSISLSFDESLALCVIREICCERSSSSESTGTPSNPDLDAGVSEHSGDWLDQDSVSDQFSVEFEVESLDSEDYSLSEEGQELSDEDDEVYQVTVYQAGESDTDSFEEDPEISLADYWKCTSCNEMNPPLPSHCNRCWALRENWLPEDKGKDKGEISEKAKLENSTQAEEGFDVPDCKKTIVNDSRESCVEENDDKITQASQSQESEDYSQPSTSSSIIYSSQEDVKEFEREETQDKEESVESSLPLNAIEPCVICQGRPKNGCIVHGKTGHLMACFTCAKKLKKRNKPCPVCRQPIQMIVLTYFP
Jurkat NFkB inh: lowers PMA/ionomycin-induced NF-kB signal in Jurkat cells; PMA/ionomycin-induced NF-kB luciferase reporter, luminescence; inhibition, % at 4 µM; hit rate 0.53% among 330,000; AID 435003; in the data active = inhibition above about 50%
Mdm2 MdmX conf: confirmation of human Mdm2/MdmX interaction inhibitors. AID 489028. shares compounds with Mdm2 MdmX PPI. hit rate 55% among 10,000. inhibition, % at 8 µM. Mdm2-MdmX binding, luminescent assay; in the data active = inhibition above about 40%
FLuc counter: full-length luciferase inhibition in Mdm2/MdmX counter-screen. hit rate 77% among 6,200. inhibition, % at 8 µM. SaOS-2 full-length luciferase counterscreen, luminescence. shares compounds with Mdm2 MdmX PPI;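 active = mean inhibition at 8 µM reaching about 37%, which flags the compound as non-specific, limit read from the data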;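 also: p53-null SaOS-2 cells with luciferase driven by a doxycycline-inducible promoter; compound on cells about two nights before reading with doxycycline added after day one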
Numbers stand for hits. Sampled rows, rich in hits. Any-hit rate of the full collection: about 4.5%.

For Cc1ccc(S(=O)(=O)NCc2cn3ccccc3n2)c(C)c1 the results were 697 NFkB inh inactive, Beta apoptosis inactive, CSC inhib inactive, Gli-Sufu antag inactive, Mdm2 MdmX PPI inactive and Jurkat NFkB inh inactive.
For Cc1ccc(NC(=O)Cc2nnc(SCC(=O)NC3CCCC3)n2C)cc1C the results were 697 NFkB inh inactive, Beta apoptosis inactive, CSC inhib inactive, Gli-Sufu antag inactive, Mdm2 MdmX PPI inactive and Jurkat NFkB inh inactive.
For COc1ccc(C[C@H]2CN3C(=NC[C@@H]3Cc3ccccc3)N2C[C@H](C)NC(=O)CCC2CCCCC2)cc1 the results were 697 NFkB inh inactive, Mdm2 MdmX PPI 68, Jurkat NFkB inh inactive, Mdm2 MdmX conf 48 and FLuc counter 72.
For COc1ccc(-c2ccc(=O)n(CC(=O)Nc3cccc(O)c3)n2)cc1OC the results were 697 NFkB inh inactive, Beta apoptosis inactive, CSC inhib inactive, Gli-Sufu antag inactive, Mdm2 MdmX PPI 54.7, Jurkat NFkB inh inactive, Mdm2 MdmX conf 55.2 and FLuc counter 108.1.
`CC(=O)c1sc(-c2ccc(F)cc2)cc1NS(=O)(=O)c1ccc(C)cc1` gave 697 NFkB inh inactive, Beta apoptosis inactive, CSC inhib inactive, Gli-Sufu antag inactive, Mdm2 MdmX PPI inactive and Jurkat NFkB inh inactive.
`CCOC(=O)c1ccc2ncc(C(=O)OCC)c(Nc3ccc(N4CCOCC4)cc3)c2c1` gave 697 NFkB inh inactive, Beta apoptosis inactive, CSC inhib inactive, Gli-Sufu antag inactive, Mdm2 MdmX PPI 68.1, Jurkat NFkB inh inactive, Mdm2 MdmX conf 55.4 and FLuc counter 55.4.
CC[C@]12c3[nH]c4cc(CCC(=O)N(C)C)ccc4c3CCN1C(=O)[C@@H](CC(=O)NCC13CC4CC(CC(C4)C1)C3)C[C@@H]2C(=O)N1CCN(C(=O)c2ccco2)CC1 was read as 697 NFkB inh inactive, Gli-Sufu antag inactive, Mdm2 MdmX PPI 50 and Mdm2 MdmX conf inactive.
For NC(N)=N/N=C/c1ccc2cccc(OCc3ccccc3)c2n1 the results were 697 NFkB inh inactive, Beta apoptosis inactive, CSC inhib inactive, Gli-Sufu antag inactive, Mdm2 MdmX PPI 50.9, Jurkat NFkB inh inactive, Mdm2 MdmX conf 60.0 and FLuc counter 81.2.
`CSCCOC(=O)C1=C(C)NC(=O)NC1c1ccc2c(c1)OCO2` (stereo not drawn) gave 697 NFkB inh inactive, Beta apoptosis inactive, CSC inhib inactive, Gli-Sufu antag inactive, Mdm2 MdmX PPI inactive and Jurkat NFkB inh inactive.
CS(=O)(=O)c1ncc(Cl)c(C(=O)Nc2ccc(N3CCOCC3)cc2)n1 was read as 697 NFkB inh inactive, Beta apoptosis inactive, CSC inhib inconclusive, Gli-Sufu antag inactive, Mdm2 MdmX PPI 88.3, Jurkat NFkB inh inactive, Mdm2 MdmX conf 53.3 and FLuc counter 40.7.
For Cc1ccc(N2C(=O)N3[C@H]4c5ccccc5OC[C@@H]4[C@@H](c4ccccc4)[C@@]3(C)C2=O)cc1 the results were 697 NFkB inh inactive, Beta apoptosis inactive, Gli-Sufu antag inactive, Mdm2 MdmX PPI 52, Jurkat NFkB inh inactive and Mdm2 MdmX conf inactive.
Screening Cc1ccc2[nH]c(O)c(N=Nc3nc4ccccc4s3)c2c1 returned 697 NFkB inh inactive, Beta apoptosis inactive, CSC inhib inactive, Gli-Sufu antag inactive, Mdm2 MdmX PPI 68, Jurkat NFkB inh inactive, Mdm2 MdmX conf 55 and FLuc counter 47.
CCN1CCN(c2ccc(S(=O)(=O)N3CCCCC3)cc2NC(=O)c2ccc(OC(F)F)cc2)CC1 was read as 697 NFkB inh inactive, Beta apoptosis inactive, CSC inhib inactive, Gli-Sufu antag inactive, Mdm2 MdmX PPI inactive and Jurkat NFkB inh inactive.
For Cn1c(Sc2ccc(Cl)cc2)c(C=O)c2ccccc21 the results were 697 NFkB inh inactive, Beta apoptosis inactive, CSC inhib inactive, Gli-Sufu antag inactive, Mdm2 MdmX PPI 81, Jurkat NFkB inh inactive, Mdm2 MdmX conf 77 and FLuc counter 57.
Screening C#CCOCCOCCOCCNc1nc(N2CCN(C(=O)CCCCCCCCCCNC(=O)Cn3cc(CCCCCN)nn3)CC2)nc(N2CCN(C(=O)CCCCCCCCCCNC(=O)[C@H](CO)n3cc(CCCCCN)nn3)CC2)n1 returned 697 NFkB inh inactive, Beta apoptosis inactive, CSC inhib inactive, Gli-Sufu antag inactive, Mdm2 MdmX PPI inactive and Jurkat NFkB inh inactive.
COc1cccc2c1OC1(C)CC2N(C(=O)c2ccco2)C(=S)N1c1ccc(F)cc1 (stereo not drawn) was read as 697 NFkB inh inactive, Beta apoptosis inactive, CSC inhib inactive, Gli-Sufu antag inactive, Mdm2 MdmX PPI 65.2, Jurkat NFkB inh inactive, Mdm2 MdmX conf 53.1 and FLuc counter 70.3.
